In ChEMBL document CHEMBL2218924, “A broad activity screen in support of a chemogenomic map for kinase signalling research and drug discovery” (Biochem J, 2013):

Legend:
[1] = molecular target: Tyrosine-protein kinase Fer (Homo sapiens) (UniProt P16591); conditions: at 10 µM
[2] = molecular target: Tyrosine-protein kinase Fes/Fps (Homo sapiens) (UniProt P07332); conditions: at 1 µM
[3] = molecular target: Tyrosine-protein kinase Fes/Fps (Homo sapiens) (UniProt P07332); conditions: at 10 µM
[4] = molecular target: Tyrosine-protein kinase Fgr (Homo sapiens) (UniProt P09769); conditions: at 1 µM
Chain of Tyrosine-protein kinase Fgr (Homo sapiens) (P09769 2-529 limits assumed): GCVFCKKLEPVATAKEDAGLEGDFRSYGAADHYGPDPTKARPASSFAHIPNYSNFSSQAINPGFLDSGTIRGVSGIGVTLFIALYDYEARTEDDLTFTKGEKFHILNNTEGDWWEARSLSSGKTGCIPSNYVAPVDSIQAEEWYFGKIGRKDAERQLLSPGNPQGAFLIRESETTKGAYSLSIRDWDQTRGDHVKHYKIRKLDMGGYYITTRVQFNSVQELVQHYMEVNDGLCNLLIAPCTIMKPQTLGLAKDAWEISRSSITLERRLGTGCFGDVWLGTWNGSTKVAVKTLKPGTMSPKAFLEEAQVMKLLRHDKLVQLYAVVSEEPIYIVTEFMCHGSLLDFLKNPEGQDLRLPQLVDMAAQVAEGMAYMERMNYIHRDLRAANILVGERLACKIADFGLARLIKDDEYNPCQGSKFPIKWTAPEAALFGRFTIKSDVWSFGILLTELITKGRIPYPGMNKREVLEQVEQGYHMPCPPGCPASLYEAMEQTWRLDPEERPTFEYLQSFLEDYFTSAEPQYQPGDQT

[5] = molecular target: Tyrosine-protein kinase Fgr (Homo sapiens) (UniProt P09769); conditions: at 10 µM
[6] = molecular target: Vascular endothelial growth factor receptor 1 (Homo sapiens) (UniProt P17948); conditions: at 1 µM
Chain of Vascular endothelial growth factor receptor 1 (Homo sapiens) (P17948 whole entry): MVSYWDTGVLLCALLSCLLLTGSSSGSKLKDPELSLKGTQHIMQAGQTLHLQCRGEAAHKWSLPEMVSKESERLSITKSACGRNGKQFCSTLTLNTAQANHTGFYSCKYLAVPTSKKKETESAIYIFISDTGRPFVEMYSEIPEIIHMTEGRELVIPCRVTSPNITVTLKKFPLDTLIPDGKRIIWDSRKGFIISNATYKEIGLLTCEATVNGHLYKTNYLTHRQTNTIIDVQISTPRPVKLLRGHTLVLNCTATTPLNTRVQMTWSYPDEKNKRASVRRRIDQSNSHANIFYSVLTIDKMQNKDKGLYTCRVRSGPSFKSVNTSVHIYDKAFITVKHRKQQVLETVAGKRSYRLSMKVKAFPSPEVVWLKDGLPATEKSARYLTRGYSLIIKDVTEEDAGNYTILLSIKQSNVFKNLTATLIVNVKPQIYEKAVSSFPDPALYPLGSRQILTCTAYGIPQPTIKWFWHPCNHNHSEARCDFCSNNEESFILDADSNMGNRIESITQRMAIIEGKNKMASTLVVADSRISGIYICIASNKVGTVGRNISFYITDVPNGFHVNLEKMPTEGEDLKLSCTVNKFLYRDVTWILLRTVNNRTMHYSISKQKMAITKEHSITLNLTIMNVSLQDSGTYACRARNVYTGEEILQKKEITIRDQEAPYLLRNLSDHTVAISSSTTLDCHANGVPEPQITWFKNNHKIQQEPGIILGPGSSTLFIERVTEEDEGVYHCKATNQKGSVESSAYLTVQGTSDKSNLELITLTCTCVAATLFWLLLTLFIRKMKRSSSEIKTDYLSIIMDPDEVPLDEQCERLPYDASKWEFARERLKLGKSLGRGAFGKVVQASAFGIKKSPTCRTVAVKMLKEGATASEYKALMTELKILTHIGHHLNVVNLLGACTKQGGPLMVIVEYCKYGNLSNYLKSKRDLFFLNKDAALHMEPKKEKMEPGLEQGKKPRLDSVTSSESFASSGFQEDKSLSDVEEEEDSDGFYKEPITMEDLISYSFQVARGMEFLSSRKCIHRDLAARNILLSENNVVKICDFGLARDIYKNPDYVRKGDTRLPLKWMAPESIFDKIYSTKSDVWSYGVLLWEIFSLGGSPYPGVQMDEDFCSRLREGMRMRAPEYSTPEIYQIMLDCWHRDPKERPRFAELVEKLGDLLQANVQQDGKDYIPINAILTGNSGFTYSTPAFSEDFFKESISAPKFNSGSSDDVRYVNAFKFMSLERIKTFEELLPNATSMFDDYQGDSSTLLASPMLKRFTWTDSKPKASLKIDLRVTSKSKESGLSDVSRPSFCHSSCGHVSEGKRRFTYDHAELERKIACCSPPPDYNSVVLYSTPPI

[7] = molecular target: Vascular endothelial growth factor receptor 1 (Homo sapiens) (UniProt P17948); conditions: at 10 µM
[8] = molecular target: Receptor-type tyrosine-protein kinase FLT3 (Homo sapiens) (UniProt P36888); conditions: at 1 µM
[9] = molecular target: Receptor-type tyrosine-protein kinase FLT3 (Homo sapiens) (UniProt P36888); conditions: at 10 µM
[10] = molecular target: Vascular endothelial growth factor receptor 3 (Homo sapiens) (UniProt P35916); conditions: at 1 µM
[11] = molecular target: Vascular endothelial growth factor receptor 3 (Homo sapiens) (UniProt P35916); conditions: at 10 µM
[12] = molecular target: Macrophage colony-stimulating factor 1 receptor (Homo sapiens) (UniProt P07333); conditions: at 1 µM
Chain of Macrophage colony-stimulating factor 1 receptor (Homo sapiens) (P07333 whole entry): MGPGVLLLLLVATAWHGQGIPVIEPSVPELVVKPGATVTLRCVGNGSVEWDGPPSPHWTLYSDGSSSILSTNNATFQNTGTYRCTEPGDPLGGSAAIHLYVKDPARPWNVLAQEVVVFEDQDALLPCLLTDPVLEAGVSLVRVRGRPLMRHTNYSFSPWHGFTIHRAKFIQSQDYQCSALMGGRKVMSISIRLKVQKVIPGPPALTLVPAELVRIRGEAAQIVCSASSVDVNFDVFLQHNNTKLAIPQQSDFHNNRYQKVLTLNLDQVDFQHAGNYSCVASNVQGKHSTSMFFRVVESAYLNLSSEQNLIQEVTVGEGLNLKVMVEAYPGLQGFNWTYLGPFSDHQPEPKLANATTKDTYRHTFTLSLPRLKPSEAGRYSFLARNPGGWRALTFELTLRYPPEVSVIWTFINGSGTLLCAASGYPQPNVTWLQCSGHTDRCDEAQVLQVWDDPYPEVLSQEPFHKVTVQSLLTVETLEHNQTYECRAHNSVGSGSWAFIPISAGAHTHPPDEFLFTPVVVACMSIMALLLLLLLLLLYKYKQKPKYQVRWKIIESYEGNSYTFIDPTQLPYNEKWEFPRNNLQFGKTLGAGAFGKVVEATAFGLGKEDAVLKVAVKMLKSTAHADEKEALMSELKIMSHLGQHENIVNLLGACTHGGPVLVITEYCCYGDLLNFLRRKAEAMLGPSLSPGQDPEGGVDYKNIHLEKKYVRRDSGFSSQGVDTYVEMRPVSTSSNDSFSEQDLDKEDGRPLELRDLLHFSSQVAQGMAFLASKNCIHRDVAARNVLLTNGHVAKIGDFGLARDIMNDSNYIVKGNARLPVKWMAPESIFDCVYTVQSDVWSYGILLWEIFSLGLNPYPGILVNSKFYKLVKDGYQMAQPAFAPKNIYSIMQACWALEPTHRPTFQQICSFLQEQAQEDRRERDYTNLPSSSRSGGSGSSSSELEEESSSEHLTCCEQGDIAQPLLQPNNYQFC

[13] = molecular target: Macrophage colony-stimulating factor 1 receptor (Homo sapiens) (UniProt P07333); conditions: at 10 µM
[14] = molecular target: Tyrosine-protein kinase Fyn (Homo sapiens) (UniProt P06241); conditions: at 1 µM
Chain of Tyrosine-protein kinase Fyn (Homo sapiens) (P06241 2-537 limits assumed): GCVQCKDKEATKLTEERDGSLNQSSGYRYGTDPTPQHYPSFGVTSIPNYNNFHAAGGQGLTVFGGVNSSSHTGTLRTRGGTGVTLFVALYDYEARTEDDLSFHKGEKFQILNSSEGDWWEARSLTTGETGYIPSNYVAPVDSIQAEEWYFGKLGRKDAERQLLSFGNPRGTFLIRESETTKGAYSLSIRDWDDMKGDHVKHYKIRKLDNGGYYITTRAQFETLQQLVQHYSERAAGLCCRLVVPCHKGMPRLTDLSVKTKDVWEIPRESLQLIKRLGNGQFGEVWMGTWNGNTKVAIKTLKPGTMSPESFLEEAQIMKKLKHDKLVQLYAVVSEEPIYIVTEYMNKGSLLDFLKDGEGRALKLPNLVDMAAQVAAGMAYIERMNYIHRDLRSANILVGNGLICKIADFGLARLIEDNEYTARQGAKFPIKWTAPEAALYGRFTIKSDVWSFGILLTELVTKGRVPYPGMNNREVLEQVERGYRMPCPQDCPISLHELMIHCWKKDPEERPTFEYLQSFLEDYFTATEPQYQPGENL

[15] = molecular target: Tyrosine-protein kinase Fyn (Homo sapiens) (UniProt P06241); conditions: at 10 µM
[16] = molecular target: T1, Mitogen-activated protein kinase kinase kinase kinase 2 (Homo sapiens) (UniProt Q12851); conditions: at 1 µM
T1 sequence (whole entry): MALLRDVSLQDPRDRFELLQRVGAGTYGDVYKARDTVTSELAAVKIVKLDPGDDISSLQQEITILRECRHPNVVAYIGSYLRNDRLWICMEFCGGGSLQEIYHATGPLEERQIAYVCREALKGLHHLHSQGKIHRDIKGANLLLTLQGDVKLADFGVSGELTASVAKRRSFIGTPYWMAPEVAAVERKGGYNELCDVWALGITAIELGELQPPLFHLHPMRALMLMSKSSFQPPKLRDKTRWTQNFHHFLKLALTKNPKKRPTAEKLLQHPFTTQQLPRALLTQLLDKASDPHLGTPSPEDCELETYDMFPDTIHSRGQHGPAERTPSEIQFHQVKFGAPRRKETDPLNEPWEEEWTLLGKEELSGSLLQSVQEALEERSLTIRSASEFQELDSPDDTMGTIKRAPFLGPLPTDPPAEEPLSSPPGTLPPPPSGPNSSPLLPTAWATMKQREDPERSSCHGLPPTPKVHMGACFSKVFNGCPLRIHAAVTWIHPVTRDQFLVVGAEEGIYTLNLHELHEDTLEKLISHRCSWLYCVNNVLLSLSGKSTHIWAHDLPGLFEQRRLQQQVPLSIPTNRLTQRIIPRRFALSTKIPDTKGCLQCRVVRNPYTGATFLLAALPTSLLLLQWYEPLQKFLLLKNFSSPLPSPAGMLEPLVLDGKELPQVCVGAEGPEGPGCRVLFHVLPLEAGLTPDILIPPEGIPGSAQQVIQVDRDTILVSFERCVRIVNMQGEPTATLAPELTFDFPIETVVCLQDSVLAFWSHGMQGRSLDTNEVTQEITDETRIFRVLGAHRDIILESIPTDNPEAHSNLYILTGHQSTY

[17] = molecular target: T1, Mitogen-activated protein kinase kinase kinase kinase 2 (Homo sapiens); conditions: at 10 µM
[18] = molecular target: G protein-coupled receptor kinase 5 (Homo sapiens) (UniProt P34947); conditions: at 10 µM
Chain of G protein-coupled receptor kinase 5 (Homo sapiens) (P34947 whole entry, looked up): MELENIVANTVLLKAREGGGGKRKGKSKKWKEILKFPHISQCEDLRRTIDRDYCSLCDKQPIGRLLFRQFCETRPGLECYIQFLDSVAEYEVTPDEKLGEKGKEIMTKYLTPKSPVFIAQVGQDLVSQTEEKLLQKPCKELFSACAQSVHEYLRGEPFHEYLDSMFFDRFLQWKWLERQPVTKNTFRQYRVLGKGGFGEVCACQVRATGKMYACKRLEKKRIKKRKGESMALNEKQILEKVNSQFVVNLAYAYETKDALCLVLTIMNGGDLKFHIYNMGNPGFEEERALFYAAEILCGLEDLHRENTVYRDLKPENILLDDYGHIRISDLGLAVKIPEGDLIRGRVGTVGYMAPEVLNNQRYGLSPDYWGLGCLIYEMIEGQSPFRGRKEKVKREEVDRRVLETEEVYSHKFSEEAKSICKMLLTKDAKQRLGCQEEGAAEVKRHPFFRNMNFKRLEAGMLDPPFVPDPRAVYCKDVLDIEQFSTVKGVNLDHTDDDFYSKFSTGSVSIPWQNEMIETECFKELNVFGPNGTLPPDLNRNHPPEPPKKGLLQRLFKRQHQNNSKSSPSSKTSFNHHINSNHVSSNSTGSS

[19] = molecular target: G protein-coupled receptor kinase 6 (Homo sapiens) (UniProt P43250); conditions: at 10 µM
[20] = molecular target: T2, Rhodopsin kinase GRK7 (Homo sapiens) (UniProt Q8WTQ7); conditions: at 1 µM
T2 sequence (whole entry): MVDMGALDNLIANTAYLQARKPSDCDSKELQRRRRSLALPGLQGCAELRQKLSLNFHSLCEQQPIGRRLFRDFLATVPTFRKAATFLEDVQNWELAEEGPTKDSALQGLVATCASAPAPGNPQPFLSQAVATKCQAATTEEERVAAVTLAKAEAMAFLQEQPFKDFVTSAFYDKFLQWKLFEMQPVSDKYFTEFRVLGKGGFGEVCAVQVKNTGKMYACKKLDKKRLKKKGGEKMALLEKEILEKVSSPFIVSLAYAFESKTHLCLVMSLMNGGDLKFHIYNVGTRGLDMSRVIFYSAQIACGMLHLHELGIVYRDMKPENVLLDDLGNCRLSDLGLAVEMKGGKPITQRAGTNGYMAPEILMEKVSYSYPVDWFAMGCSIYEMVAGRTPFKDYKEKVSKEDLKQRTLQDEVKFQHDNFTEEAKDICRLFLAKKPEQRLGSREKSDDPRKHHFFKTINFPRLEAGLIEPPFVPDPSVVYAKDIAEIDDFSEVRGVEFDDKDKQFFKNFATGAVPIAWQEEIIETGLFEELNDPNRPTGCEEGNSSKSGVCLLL

Chain of Tyrosine-protein kinase Fes/Fps (Homo sapiens) (P07332 whole entry): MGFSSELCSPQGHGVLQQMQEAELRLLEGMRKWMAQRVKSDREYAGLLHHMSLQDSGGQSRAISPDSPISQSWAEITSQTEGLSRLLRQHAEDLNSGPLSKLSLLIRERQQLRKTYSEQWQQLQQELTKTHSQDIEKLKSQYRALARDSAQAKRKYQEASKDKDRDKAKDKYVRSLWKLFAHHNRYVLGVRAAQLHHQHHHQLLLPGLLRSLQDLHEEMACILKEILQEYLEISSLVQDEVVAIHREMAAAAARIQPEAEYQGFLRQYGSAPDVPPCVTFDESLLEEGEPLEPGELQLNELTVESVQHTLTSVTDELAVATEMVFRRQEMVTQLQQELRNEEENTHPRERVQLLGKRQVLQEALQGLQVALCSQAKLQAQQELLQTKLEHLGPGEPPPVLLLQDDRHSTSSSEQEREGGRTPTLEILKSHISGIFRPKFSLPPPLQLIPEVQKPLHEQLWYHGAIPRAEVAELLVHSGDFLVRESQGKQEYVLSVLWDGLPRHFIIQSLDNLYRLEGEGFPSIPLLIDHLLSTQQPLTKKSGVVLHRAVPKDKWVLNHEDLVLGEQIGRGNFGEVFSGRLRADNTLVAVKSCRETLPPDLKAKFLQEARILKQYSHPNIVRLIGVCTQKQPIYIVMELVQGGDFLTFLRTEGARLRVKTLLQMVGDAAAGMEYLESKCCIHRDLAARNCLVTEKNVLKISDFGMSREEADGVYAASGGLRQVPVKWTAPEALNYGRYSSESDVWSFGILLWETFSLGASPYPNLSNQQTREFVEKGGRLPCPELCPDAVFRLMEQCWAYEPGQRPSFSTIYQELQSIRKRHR

Structure (SMILES)	residual activity [1]	residual activity [2]	residual activity [3]	residual activity [4]	residual activity [5]	residual activity [6]	residual activity [7]	residual activity [8]	residual activity [9]	residual activity [10]	residual activity [11]	residual activity [12]	residual activity [13]	residual activity [14]	residual activity [15]	residual activity [16]	residual activity [17]	residual activity [18]	residual activity [19]	residual activity [20]
COc1cc2nccc(Oc3ccc(NC(=S)NC(=O)c4ccccc4C)cc3)c2cc1OC	34%	79%	36%	14%	3%	5%	0%	75%	31%	1%	0%	0%	-1%	-1%	0%	68%	44%	88%	79%	88%
Cn1sc(=O)n(Cc2ccccc2)c1=O	91%	93%	85%	90%	95%	85%	73%	86%	81%	85%	79%	91%	80%	99%	96%	88%	81%	85%	80%	89%
O=C1C(Cl)=C(N2C(=O)CCC2=O)C(=O)c2ccccc21	91%	83%	97%	94%	96%	96%	84%	90%	87%	91%	80%	73%	65%	76%	75%	90%	89%	94%	91%	99%
O=C(c1ccccc1)c1ccc(N2CCOCC2)cc1O	97%	116%	93%	–	–	100%	93%	83%	53%	87%	85%	75%	55%	–	–	95%	89%	–	88%	–
Nc1ncnc2c1c(-c1ccc(Oc3ccccc3)cc1)cn2C1CCCC1	45%	112%	52%	2%	0%	15%	0%	19%	0%	1%	0%	18%	1%	0%	0%	87%	54%	89%	73%	87%
COc1cc2ncnc(Nc3cccc(Cl)c3)c2cc1OC	105%	119%	86%	52%	12%	60%	16%	111%	52%	47%	6%	88%	38%	41%	6%	–	50%	–	–	106%
O=C1Nc2ccccc2/C1=C\c1c(Cl)[nH]c2ccccc12	67%	99%	78%	–	64%	–	38%	–	55%	64%	8%	79%	27%	81%	59%	–	69%	–	–	99%
CN(C)S(=O)(=O)c1ccc2c(c1)/C(=C/c1cc3c([nH]1)CCCC3)C(=O)N2	68%	82%	61%	21%	9%	67%	56%	27%	41%	33%	46%	4%	0%	22%	24%	5%	5%	84%	–	–
COc1cc2c(cc1OC)-c1n[nH]c(Nc3cccc(F)c3)c1C2	82%	–	59%	20%	4%	–	–	47%	5%	–	–	1%	0%	16%	0%	–	44%	–	81%	–
O=C1NC(=O)C(c2c[nH]c3ccccc23)=C1c1c[nH]c2ccccc12	52%	–	48%	98%	60%	4%	1%	19%	1%	2%	1%	82%	32%	83%	29%	80%	19%	–	68%	78%
O=C(O)/C=C/c1cc(Br)c(Br)c(Br)c1Br	107%	97%	74%	104%	103%	92%	67%	72%	27%	79%	27%	79%	62%	89%	88%	100%	72%	91%	84%	105%
O=C(CCCc1ccc(-c2ccccc2F)cc1)Nc1ccc(O)cc1	91%	107%	100%	93%	92%	109%	100%	101%	87%	101%	83%	97%	43%	82%	72%	96%	89%	91%	90%	104%
CCCCc1c(-c2ccc(O)cc2)[nH]c2nccnc12	81%	35%	12%	57%	36%	43%	11%	29%	6%	6%	2%	–	6%	43%	11%	7%	4%	90%	90%	86%
CCCCc1c(-c2ccc(OC)cc2)[nH]c2nccnc12	91%	34%	51%	61%	78%	44%	32%	27%	30%	6%	3%	14%	8%	40%	37%	22%	32%	–	–	77%
O=C(c1cc2cc(O)ccc2[nH]1)c1cc2cc(O)ccc2[nH]1	55%	–	28%	5%	2%	20%	2%	0%	0%	4%	1%	54%	10%	7%	1%	24%	4%	82%	78%	75%
O=c1cc(N2CCNCC2)oc2c(-c3ccccc3)cccc12	95%	–	89%	–	90%	88%	95%	78%	81%	96%	90%	61%	78%	88%	88%	90%	83%	104%	84%	95%
NC(=O)Nc1sc(-c2ccc(F)cc2)cc1C(N)=O	50%	78%	24%	28%	4%	17%	2%	22%	3%	4%	0%	11%	2%	24%	5%	25%	5%	82%	74%	67%
Oc1cccc(-c2nc(N3CCOCC3)c3oc4ncccc4c3n2)c1	99%	137%	–	118%	97%	91%	80%	89%	72%	–	–	78%	80%	82%	88%	–	85%	–	–	93%
N#Cc1c(NC(=O)c2cccc3ccccc23)sc2c1CCCC2	97%	–	95%	99%	135%	–	–	–	77%	92%	86%	69%	74%	72%	87%	–	90%	98%	90%	–
CC(C)[C@H](CO)Nc1nc(Nc2cc(N)cc(Cl)c2)c2ncn(C(C)C)c2n1	23%	57%	12%	33%	3%	–	–	12%	2%	11%	3%	55%	21%	9%	0%	–	–	44%	40%	58%
NCCNc1ncc(C(N)=O)c(Nc2cccc(C(F)(F)F)c2)n1	47%	32%	3%	30%	6%	–	–	50%	5%	–	48%	57%	4%	–	–	13%	0%	79%	73%	–
CC(C)c1nn(-c2c(Cl)cccc2Cl)c2nc(Cc3ccc(OCCO)cc3)[nH]c(=O)c12	95%	109%	97%	–	95%	90%	82%	81%	81%	84%	56%	62%	51%	67%	74%	99%	70%	78%	86%	93%
CCN(CC)CCNC(=O)c1c(C)[nH]c(/C=C2\C(=O)Nc3ccc(Cl)cc32)c1C	14%	14%	2%	8%	2%	5%	0%	1%	-1%	0%	1%	0%	0%	6%	1%	5%	0%	33%	17%	57%
CCCC(=O)Oc1ccc2[nH]c(C(=O)c3cc4ccccc4[nH]3)cc2c1	98%	104%	81%	97%	82%	83%	86%	73%	50%	73%	68%	78%	83%	78%	89%	86%	70%	95%	78%	93%
CC(C)(C)n1nc(Cc2cccc3ccccc23)c2c(N)ncnc21	39%	95%	27%	35%	4%	62%	14%	102%	75%	42%	5%	59%	6%	30%	3%	–	44%	96%	–	98%
Nc1ncnc2[nH]nc(Nc3ccc(F)cc3)c12	99%	98%	–	56%	18%	–	35%	114%	94%	80%	41%	69%	27%	54%	17%	98%	49%	97%	97%	110%
